Source: PubChem BioAssay
Rows were chosen to be rich in hits. Some 2.4% of all compounds tested hit in one or more screens of this group.
PKD1 inh = inhibitors of human PKD1 kinase. Q15139. PKD1 kinase fluorescence polarization assay. inhibition, % (concentration not given with the values). 200,000 compounds, 0.056% hits; in the data active = inhibition above about 50%
Target sequence (Q15139 whole entry, looked up): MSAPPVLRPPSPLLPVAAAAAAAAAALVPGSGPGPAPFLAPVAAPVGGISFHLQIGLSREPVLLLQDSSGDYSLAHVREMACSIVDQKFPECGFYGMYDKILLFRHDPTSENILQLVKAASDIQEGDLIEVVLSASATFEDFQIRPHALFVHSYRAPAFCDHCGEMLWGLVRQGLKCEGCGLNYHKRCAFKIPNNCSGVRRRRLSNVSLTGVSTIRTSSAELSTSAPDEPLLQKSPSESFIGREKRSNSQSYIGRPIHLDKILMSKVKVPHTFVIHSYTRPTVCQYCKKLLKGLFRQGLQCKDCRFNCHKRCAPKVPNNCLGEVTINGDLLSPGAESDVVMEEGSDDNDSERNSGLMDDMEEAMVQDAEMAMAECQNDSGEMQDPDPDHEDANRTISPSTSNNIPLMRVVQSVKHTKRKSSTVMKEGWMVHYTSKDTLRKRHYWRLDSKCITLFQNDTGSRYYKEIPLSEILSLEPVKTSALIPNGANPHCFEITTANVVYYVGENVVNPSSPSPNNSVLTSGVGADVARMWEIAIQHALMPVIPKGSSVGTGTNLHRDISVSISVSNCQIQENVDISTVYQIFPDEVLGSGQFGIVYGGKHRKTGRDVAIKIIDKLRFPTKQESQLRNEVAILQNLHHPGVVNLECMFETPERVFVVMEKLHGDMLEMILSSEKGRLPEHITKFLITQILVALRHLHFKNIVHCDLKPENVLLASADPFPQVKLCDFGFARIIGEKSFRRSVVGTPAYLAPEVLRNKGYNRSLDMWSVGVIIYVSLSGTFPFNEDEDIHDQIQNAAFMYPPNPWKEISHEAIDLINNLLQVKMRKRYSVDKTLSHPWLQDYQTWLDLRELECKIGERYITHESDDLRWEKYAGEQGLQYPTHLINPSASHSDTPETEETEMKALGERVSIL
PERK inh = inhibitors of human PERK kinase. CHO PERK-DD fusion, SEAP luminescence translation reporter. inhibition, % at 5.6 µM. 220,000 compounds, 0.17% hits. AID 1416;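 active = inhibition above the mean inhibition of all tested compounds plus 3 SD, set separately per screening campaign, cut at about 2.9% in these data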;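 also: PERK kinase domain activated by AP20187 dimerizer at 100 nM; 0% = DMSO with dimerizer and 100% = rapamycin at 8.4 µM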
TNF death inh = inhibitors of TNF-alpha induced necroptosis in Jurkat FADD-/- cells | Jurkat FADD-/- TNF necroptosis rescue, ATP luminescence, 24 h; 0 = TNF only, 100 = no-TNF cells | activation (protection from cell death), % at 10 µM | 220,000 compounds, 0.068% hits;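 active = activation, meaning protection from cell death, of at least 50% relative to plate controls; inactive = activation below 50%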;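 also: necroptosis triggered by 40 ng/mL TNF-alpha added together with compound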
DTT redox prof = compounds producing H2O2 with reducing agent – biochemical, NIH compound library profiling, artefact control for MLSCN library redox annotation, primary screen | DTT-dependent redox cycling H2O2, phenol red/HRP absorbance; 100% = 100 µM peroxide control, 0% = buffer | activation, % at 10 µM | 200,000 compounds, 0.03% hits | AID 878;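 active = activation of at least 50% relative to the plate's high and low controls in the primary single-dose screen; inactive = activation below 50%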;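 also: compound incubated with DTT at 0.8 mM final as the reducing agent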
L929 necroptosis = blocks zVAD induced death of L929 cells; L929 zVAD necroptosis rescue, ATP luminescence, 24 h; with zVAD 60 µM; AID 1377; viability rescue, % at 10 µM; 220,000 compounds, 0.38% hits;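 active = activation, scaled between plate controls, above about 75%, limit read from the data; inactive = activation under that limit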;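 also: 0% = zVAD with DMSO and 100% = DMSO alone without zVAD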
WT yeast gro inh = growth inhibition of WT yeast, mitochondrial fusion screen. mitochondrial fusion phenotypic screen, WT strain. 190,000 compounds, 2.1% hits. inhibition, % at 10 µM; in the data active = inhibition above about 58%; tested in S. cerevisiae
Starred values were filed as active, the others as inactive.

Screening CN1CCN(c2ccccc2NC(=O)c2ccc(Br)o2)CC1 returned PKD1 inh 41.3, PERK inh -1.4, TNF death inh 2.7, DTT redox prof 1.2, L929 necroptosis 72.3 and WT yeast gro inh 5.0.
`CCC(/C=C1\Sc2ccc(OC)cc2N1CCO)=C\c1sc2ccc(OC)cc2[n+]1CCO` gave PKD1 inh -9.4, PERK inh -0.5, TNF death inh -9.1, DTT redox prof 0.4, L929 necroptosis -1.1 and WT yeast gro inh 84.0*.
CC(C)C(NS(=O)(=O)c1cccc2nsnc12)C(=O)Nc1nc2ccc(Cl)cc2s1 (stereo not drawn) was read as PKD1 inh 10.7, PERK inh 1.1, TNF death inh 0.0, DTT redox prof -0.9, L929 necroptosis -0.5 and WT yeast gro inh 61.6*.
`CCOc1ccc(C(C)NC(=S)NC2CCCCC2)cc1` (stereo not drawn) gave PKD1 inh -4.7, PERK inh 0.6, TNF death inh 1.1, DTT redox prof -0.7, L929 necroptosis -0.3 and WT yeast gro inh 72.5*.
For O=C(O)c1cccnc1Sc1ccccc1Cl the results were PERK inh 3.2*, TNF death inh 2.3 and L929 necroptosis 1.6.
CNC(=S)N1N=C(c2ccc(C)cc2)CC1c1ccc(Br)cc1 (stereo not drawn) was read as PKD1 inh 3.6, PERK inh -0.8, TNF death inh 1.3, DTT redox prof 0.0, L929 necroptosis -0.5 and WT yeast gro inh 58.3*.
Cc1cc(N/N=C/c2cccc(F)c2)nc(NCc2ccccc2)n1 was read as PERK inh -1.2, TNF death inh 1.9 and L929 necroptosis 3.5.
Screening CN(C1=C(N2CCCCC2)C(=O)c2ccccc2C1=O)c1ccccc1 returned PKD1 inh -7.1, PERK inh -0.2, TNF death inh -2.8, DTT redox prof 0.2, L929 necroptosis -0.1 and WT yeast gro inh 76.2*.
S=C(Nc1cccc(Cl)c1)Nc1cccc2cnccc12 was read as PKD1 inh 6.9, PERK inh -0.6, TNF death inh -3.7, DTT redox prof 0.9, L929 necroptosis -0.3 and WT yeast gro inh 70.1*.
For CCC(=O)Nc1cccc(NC(=S)NC(=O)c2ccc(Cl)cc2Cl)c1 the results were PKD1 inh -4.7, PERK inh 0.2, TNF death inh 0.2, DTT redox prof -0.3, L929 necroptosis 0.7 and WT yeast gro inh -12.6.
Screening Cc1[nH]c(=O)[nH]c(=O)c1S(=O)(=O)N1CCCC(C(=O)N2CCN(c3cccc(C(F)(F)F)c3)CC2)C1 (stereo not drawn) returned PKD1 inh -3.7, PERK inh 0.8, TNF death inh 0.3, DTT redox prof 0.3, L929 necroptosis 3.3 and WT yeast gro inh -4.9.
Screening O=C(CSc1nc2ccccc2o1)Nc1nc(-c2ccccc2)cs1 returned PKD1 inh -10.2, PERK inh 1.0, TNF death inh 0.7, DTT redox prof 0.4, L929 necroptosis 2.0 and WT yeast gro inh 63.5*.
For CCC(C(=O)Nc1cccc(C(=O)O)c1C)c1ccccc1 (stereo not drawn) the results were PKD1 inh 0.2, PERK inh 3.5*, TNF death inh 0.7, DTT redox prof -0.8, L929 necroptosis 1.3 and WT yeast gro inh -0.9.
`Cc1cc2sc3nc(=O)n(-c4ccccc4)c(=O)n3c2cc1C` gave PERK inh 0.5, TNF death inh 1.3 and L929 necroptosis 2.2.
CCCCc1ccc(/C=C2\C(=O)c3ccccc3C(O)=C2C(=O)OCC)cc1 was read as PKD1 inh -8.3, PERK inh -0.1, TNF death inh -4.9, DTT redox prof -0.9, L929 necroptosis -0.4 and WT yeast gro inh 72.3*.
`Cc1cc(C)c(S(=O)(=O)N2CCC(C(=O)NCc3ccc(Cl)cc3Cl)CC2)c(C)c1` gave PKD1 inh -3.0, PERK inh -0.5, TNF death inh -0.5, DTT redox prof 0.2, L929 necroptosis 0.2 and WT yeast gro inh 74.7*.
`CCCCOC(=O)C(C)Nc1n[nH]c(=S)[nH]c1=O` (stereo not drawn) gave PKD1 inh -8.4, PERK inh 0.3, TNF death inh 0.1, DTT redox prof 0.2, L929 necroptosis 1.6 and WT yeast gro inh -13.2.
For CC(C)OC(=O)c1cccc(NC(=O)CSc2nnc(N)s2)c1 the results were PKD1 inh 3.5, PERK inh 0.2, TNF death inh -1.1, DTT redox prof 0.3, L929 necroptosis 0.0 and WT yeast gro inh 12.6.
COc1cccc(C2Nc3c(F)cc(Br)cc3C3C=CCC32)c1OC (stereo not drawn) was read as PKD1 inh -8.0, PERK inh 1.4, TNF death inh -0.6, DTT redox prof 1.3, L929 necroptosis 0.5 and WT yeast gro inh 66.1*.
For NC(=O)NC(=O)CSc1nnc(-c2ccc(Cl)cc2)n1CC1CCCO1 (stereo not drawn) the results were PKD1 inh -8.4, PERK inh -0.2, TNF death inh 0.3, DTT redox prof -0.4, L929 necroptosis 0.6 and WT yeast gro inh -6.1.
C#CCN(C)CC/C=C1\c2ccccc2CSc2ccccc21 was read as PKD1 inh -7.7, PERK inh 0.5, TNF death inh -2.3, DTT redox prof 1.4, L929 necroptosis -0.1 and WT yeast gro inh 69.8*.
Screening CCCOc1ccc(/C=N/NC(=O)C(=O)Nc2ccccn2)cc1 returned PKD1 inh -5.0, PERK inh -0.2, TNF death inh 0.2, DTT redox prof -0.1, L929 necroptosis -0.1 and WT yeast gro inh -1.8.
`CC(=O)c1ccc(-n2c(C)ccc2-c2ccccc2)cc1` gave PKD1 inh -3.2, PERK inh 0.1, TNF death inh -0.3, DTT redox prof 0.1, L929 necroptosis 0.1 and WT yeast gro inh 61.6*.
Screening Cc1cc(C)n(C(=O)/C(C#N)=N\Nc2ccccc2[N+](=O)[O-])n1 returned PKD1 inh -0.6, PERK inh 1.0, TNF death inh 0.6, DTT redox prof 0.2, L929 necroptosis 0.1 and WT yeast gro inh -1.6.
For COc1ccc(Sc2cc(C(F)(F)F)nc(-c3ccccn3)n2)cc1 the results were PKD1 inh -4.8, PERK inh -0.3, TNF death inh -6.9, DTT redox prof 0.1, L929 necroptosis -0.3 and WT yeast gro inh 62.2*.
Clc1cccc(C2CCN(Cc3nc(CC4CC4)no3)C2)c1 (stereo not drawn) was read as PKD1 inh 0.9, PERK inh -1.2, TNF death inh 1.5, DTT redox prof 1.3, L929 necroptosis -1.0 and WT yeast gro inh 5.3.
`CCOC(=O)c1sc(NC(=O)CCN2CCN(CC)CC2)c(C(=O)OCC)c1C` gave PKD1 inh -8.6, PERK inh -0.8, TNF death inh -0.8, DTT redox prof 0.1, L929 necroptosis -1.0 and WT yeast gro inh 8.9.
